# Measured values reported in PubChem BioAssay AID463173 (ICCB-Longwood Screening Facility, Harvard Medical School, 2010).
# The campaign covered roughly 52,000 compounds. About 4,300 (8.3%) were called active. Cut-off read from the data, not from the text of the source: active = survival mostly below about 52% (no sharp cut-off); inactive = mostly above about 56%. This excerpt belongs to a sample that is enriched for actives.
# Test system: DeltatarO mutant
# Test: growth inhibition of S. aureus wild type versus tarO mutant, primary screen, teichoic acid synthesis inhibitors, RN4220, OD600 (AID 463173)
# Settings: OD600, 18 h, hits give low values, screened at 18.75 µg/mL (by protocol)
row,SMILES,survival
1,COc1ccccc1-c1noc(-c2ccc(N3CCN(C)CC3)c([N+](=O)[O-])c2)n1,113% (inactive)
2,Cc1cccc(NS(=O)(=O)c2ccc3c(c2)CCCN3C(=O)C2CCC2)c1C,107% (inactive)
3,COc1cccc(CNS(=O)(=O)c2cnc(N)nc2)c1,64% (inactive)
4,CCn1c(C(=O)NCc2ccccc2Cl)cc2sc(Cl)cc21,63% (inactive)
5,COc1cccc(N2CCN(C(=O)Cn3c(-c4cccs4)cc4ccccc43)CC2)c1,104% (inactive)
6,CC(C)Cn1c(-c2ccccc2Cl)nc2ccccc21,-2% (active)
7,O=C(O)CCc1ccc(-c2ccc(Cl)cc2)n1-c1cccc(C(F)(F)F)c1,23% (active)
8,CCN1C(=O)C(Cc2nc3ccccc3c(=O)n2-c2cccc(C)c2)c2ccccc21 (stereo not given),50% (inactive)
9,O=S(=O)(c1ccccc1)n1nc(-c2ccc(Cl)cc2)nc1NCc1ccc(F)cc1,53% (inactive)
10,O=C(CN1C(=O)C2(SCC(=O)N2c2cccc(Cl)c2)c2ccccc21)NC1CCCCC1 (stereo not given),86% (inactive)
11,O=C(Nc1cccc2cccnc12)c1ccc(-c2cccc(Cl)c2)o1,3% (active)
12,CCC(C)[C@@H](C(=O)Nc1ccc(C)cc1)N1Cc2ccccc2C1=O (stereo not given in full),74% (inactive)
13,CC(C)c1ccc2oc(-c3ccc(NC(=O)c4cccc(Br)c4)cc3)nc2c1,44% (active)
14,CCc1ccc(-c2nn(-c3ccc(OC)cc3)c3c2cnc2ccc(OC)cc23)cc1,14% (active)
15,COc1cccc(C(=O)Nc2cccc(OCc3cc(=O)n4c5c(sc4n3)CCCC5)c2)c1,51% (active)
16,CCn1c2ccccc2c2nnc(SCCN3CCCCC3)nc21,82% (inactive)
17,CCOC(=O)Cc1c(C(=O)OCC)nnc2c(-c3ccccc3)c(C)nn12,75% (inactive)
18,CCC(C)Nc1nc(OC(C(F)(F)F)C(F)(F)F)nc(N(CC)CC)n1 (stereo not given),80% (inactive)
19,CC(=O)Nc1ccc(OCc2cc(=O)n3ccccc3n2)cc1,76% (inactive)
20,O=C(NCCCN1CCCCC1)c1[nH]c2ccccc2c1Sc1ccc(Cl)cc1,7% (active)

row,SMILES,survival
1,COc1ccc(NC(=O)CCSc2nc(-c3ccco3)cc(C(F)(F)F)n2)cc1,57% (inactive)
2,Cc1cccc(C(=O)OCc2cc(=O)n3ccsc3n2)c1,84% (inactive)
3,COc1ccc(Cn2c(=O)[nH]c3cc(C(=O)N4CCN(c5cccc(OC)c5)CC4)ccc3c2=O)cc1,63% (inactive)
4,Cc1ccc[n+](Cc2cnc(C)nc2N)c1,83% (inactive)
5,CC(C)c1ccc(OCC(=O)Nc2c(Cl)ccc3nsnc23)cc1,41% (active)
6,CC(C)(C)c1ccc(S(=O)(=O)Nc2ccc(O)c(Sc3nc4ccccc4s3)c2)cc1,-4% (active)
7,Cc1ccc(C(=O)N/C(=C/c2ccccc2)C(=O)NCc2ccco2)cc1,95% (inactive)
8,Cc1ccc2nc(-c3ccc(NC(=O)COc4c(C)ccc(C)c4C)cc3)sc2c1,38% (active)
9,CC(C)CCOc1ccc(Cn2c(=O)sc3ccccc32)cc1,0% (active)
10,COc1ccccc1NC(=O)c1sc2nc(-c3cc4cc(Cl)ccc4oc3=O)[nH]c(=O)c2c1C,45% (active)
11,Cc1ccc(C(=O)Nc2nnc(S(=O)(=O)N(C)Cc3ccc(Cl)cc3)s2)cc1,99% (inactive)
12,Cc1ccc(C(=O)Nc2c(C(=O)Nc3ccc(C)c(C)c3)sc3nc(C)cc(C)c23)cc1,54% (inactive)
13,COc1cc(NC(=O)N2c3ccccc3Sc3ccccc32)cc(OC)c1,62% (inactive)
14,COc1ccccc1CNc1nc(-c2ccco2)nn1S(C)(=O)=O,70% (inactive)
15,CCOc1ccc(NC(=O)c2cc3nc(-c4ccc(OC)cc4)cc(C(F)(F)F)n3n2)cc1,134% (inactive)
16,CC1CCN(C(=O)c2c(NC(=O)c3ccccc3Cl)sc3c2CCC(C(C)(C)C)C3)CC1 (stereo not given),10% (active)
17,CCOC(=O)CSc1nc2ccccc2c(=O)n1-c1cccc(C)c1,31% (active)
18,COc1cc(OC)c(OC)cc1CN1CCc2nc(N3CCN(c4ccccc4F)CC3)ncc2C1,72% (inactive)
19,Nc1ncc(S(=O)(=O)NCc2cccc(Cl)c2)cn1,74% (inactive)
20,CCOC(=O)c1c(NC(=O)c2cc(Cl)ccc2Cl)sc2c1CCCC2,72% (inactive)

row,SMILES,survival
1,CC(C)c1ccc(NC(=O)CSC2=Nc3ccccc3C3=NC(CCC(=O)NC4CCCCC4)C(=O)N23)cc1 (stereo not given),88% (inactive)
2,CC(Sc1oc(-c2cccs2)nc1S(=O)(=O)c1ccccc1)c1ccccc1 (stereo not given),44% (active)
3,COc1ccc(CCNC(=O)C(C)n2nc(C)c3sc4ccccc4c3c2=O)c(OC)c1 (stereo not given),58% (inactive)
4,CC(C)CN(CCNC(=O)c1cc(=O)[nH]c2ccc(S(=O)(=O)N3CCCCCC3)cc12)CC(C)C,86% (inactive)
5,O=C(Cn1ccn(-c2ccc(F)cc2)c(=O)c1=O)Nc1ccccc1C(F)(F)F,50% (inactive)
6,Cc1cc(-c2ccc(C)c(S(=O)(=O)N(C)c3ccc(C)c(C)c3)c2)on1,86% (inactive)
7,COc1cccc(OCc2nc3ccccc3n2CCOc2ccc(C)cc2)c1,36% (active)
8,COc1ccc(NC(=O)c2sc3nc4c(cc3c2N)CN(Cc2ccccc2)CC4)cc1,96% (inactive)
9,CCC(O)c1nc2ccccc2n1CCOc1cc(C)cc(C)c1 (stereo not given),100% (inactive)
10,O=C(CSc1ccccn1)Nc1cccc(F)c1,85% (inactive)
11,COc1cccc(N2CCN(C(=O)c3cc4c(=O)n(Cc5cccnc5)ccc4nc3C)CC2)c1,102% (inactive)
12,COc1ccc2c(c1)c(=O)c(C(=O)c1ccc(F)cc1)cn2CC(=O)Nc1ccc2c(c1)OCCO2,65% (inactive)
13,Fc1ccc(Nc2c3c(nc4ccccc24)CCC3)cc1,69% (inactive)
14,CCOc1ccc(CCNC(=O)c2cccc(-n3c(C)nc4cccnc43)c2)cc1,90% (inactive)
15,COc1cc(NC(=O)c2oc3c(c2C)-c2nn(Cc4cccc(Cl)c4)cc2CC3)cc(OC)c1,78% (inactive)
16,Cc1ccc(CNC(=O)CSc2c3c(nc4ccc(Cl)cc24)CCCC3)cc1,76% (inactive)
17,COc1cc(OC)cc(C(=O)NCC(c2cccs2)S(=O)(=O)c2ccc(F)c(C)c2)c1 (stereo not given),100% (inactive)
18,COc1ccc(OCc2ccc(-c3nc(C#N)c(N4CCN(c5ccccc5)CC4)o3)o2)cc1,77% (inactive)
19,CC(C)c1ccc(NC(=O)C(C)N(c2ccccc2)S(C)(=O)=O)cc1 (stereo not given),65% (inactive)
20,CCOC(=O)CNC(=O)Nc1cc(C(=O)NCc2cccc(F)c2)ccc1N1CCCC1,74% (inactive)
